From PubChem BioAssay
An excerpt weighted towards active compounds, which were near 1.5% of everything screened.
Glyco luc inh = N-linked glycosylation inhibition | reporter increase, % at 12.5 µM | AID 588692 | D54 ERlucT glycosylation luciferase reporter, 24 h; percent of 100 nM tunicamycin response | 360,000 tested, 0.23% active;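 active means mean luciferase reporter signal, scaled so untreated is 0 and the glycosylation-blocking control 100, at or above a set limit in every replicate; inconclusive means mean reaches the limit but not every replicate does; inactive means mean below the limit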;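 further: luciferase carries N-glycosylation sites so blocking glycosylation raises the light; 0% = median of neutral control wells and 100% = median of 100 nM tunicamycin wells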
F508del corr = CFTR F508del correction in bronchial cells; CFBE cells, YFP halide quenching; stimulated with forskolin plus potentiator P3; % fluorescence drop versus neutral controls; 350,000 tested, 0.36% active; activity (quench increase), % at 7.58 µM;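 active means mean added fluorescence quench of at least 8% versus neutral control, with both replicates also reaching 8%; inconclusive means only one of the mean or replicate conditions met; inactive means mean below 8% and not both replicates reaching 8%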;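 further: cells transiently co-express mutant CFTR-F508del with the halide-sensitive YFP; corrector assay measuring rescue of mutant channel to the surface after 24 h compound exposure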
dFosB activator = mouse delta FosB homodimer activation. purified delta FosB, TAMRA-CDK5 oligo fluorescence polarization; percent of positive-control signal above neutral wells. activation, % at 25 µM. 340,000 tested, 0.99% active;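 active means mean activation above about 17%, with every replicate also reaching it, limit read from the data, passing the limit was not always enough; inconclusive means only one of the two conditions met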
RAD52 anneal inh = blocks human RAD52 DNA annealing; 360,000 tested, 0.46% active; inhibition, % at 18.7 µM; recombinant RAD52 DNA annealing, FRET fluorescence; P43351;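 active means every replicate showing at least 50% inhibition; inconclusive means mean inhibition at least 50% but not in every replicate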
Target sequence (P43351 whole entry, looked up): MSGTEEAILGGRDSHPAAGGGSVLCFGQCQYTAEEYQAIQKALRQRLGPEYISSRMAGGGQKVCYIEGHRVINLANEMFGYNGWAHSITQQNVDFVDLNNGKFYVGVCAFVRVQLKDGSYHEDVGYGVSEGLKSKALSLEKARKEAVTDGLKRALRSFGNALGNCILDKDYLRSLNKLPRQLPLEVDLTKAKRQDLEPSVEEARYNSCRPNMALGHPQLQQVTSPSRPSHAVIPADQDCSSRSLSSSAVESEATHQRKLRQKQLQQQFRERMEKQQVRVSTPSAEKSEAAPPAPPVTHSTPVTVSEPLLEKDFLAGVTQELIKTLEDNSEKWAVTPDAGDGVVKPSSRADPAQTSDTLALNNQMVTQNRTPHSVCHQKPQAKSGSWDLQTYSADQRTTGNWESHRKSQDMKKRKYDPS
PvdQ inh = blocks Pseudomonas aeruginosa PvdQ acylase activity | 340,000 tested, 0.063% active | AID 488965 | inhibition, % at 10 µM | purified PvdQ acylase, fluorescence plate reader; in the data active means inhibition above about 30%, passing the limit was not always enough; inconclusive means no clear call, values can overlap the other calls;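 further: 0% = vehicle neutral wells and 100% = reference inhibitor wells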
RAD54 inh = blocks human RAD54 Holliday junction branch migration. inhibition, % at 10.4 µM. Q92698. FAM/BHQ fluorescence. AID 602329. 360,000 tested, 0.14% active;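 active means mean normalized replicate activity at least 40 and at least half of replicates scoring 40 or more; inconclusive means only one of the two criteria met; inactive means mean below 40 and under half of replicates reaching 40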;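 further: 0% = median of neutral control wells and 100% = median of positive control wells; inhibitors cause a drop in the FAM fluorescence signal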
Numbers without * were called inactive.

Screening COc1ccc(NC(=O)Nc2ccc3c(c2)C(=O)N([C@@H](C)CO)C[C@@H](C)[C@H](CN(C)Cc2ccccc2)OCCCC[C@H](C)O3)cc1 returned F508del corr 0.9, RAD52 anneal inh 52.3* and RAD54 inh 0.6.
For C[C@H](CO)N1C[C@H](C)[C@H](CN(C)C(=O)Nc2ccccc2)OCCCC[C@H](C)Oc2ccc(NC(=O)c3ccncc3)cc2C1=O the results were F508del corr -1.1, RAD52 anneal inh -16.0 and RAD54 inh -0.3.
Cc1cccc(-n2nnnc2SCC(=O)c2cc(C)n(CC3CCCO3)c2C)c1 (stereo unspecified) was read as Glyco luc inh 0.8, dFosB activator -4.6, PvdQ inh -11.2 and RAD54 inh 3.6.
Screening COc1cc(S(=O)(=O)Nc2ccc(C)cc2)ccc1N=Cc1c(C)[nH]n(-c2ccc(C)cc2)c1=O returned Glyco luc inh 0.1, F508del corr 0.6, dFosB activator 0.5, RAD52 anneal inh -22.4 and PvdQ inh 19.8.
For C[C@H]1CN([C@@H](C)CO)S(=O)(=O)c2ccc(C#Cc3ccc(F)cc3)cc2O[C@H]1CN(C)C(=O)NC1CCCC1 the results were F508del corr 8.6*, RAD52 anneal inh -1.1 and RAD54 inh -3.0.
For C[C@H](CO)N1C[C@H](C)[C@@H](CN(C)C(=O)Nc2ccc(C(F)(F)F)cc2)Oc2ccc(NS(=O)(=O)c3ccc(Cl)cc3)cc2CC1=O the results were F508del corr 2.2, RAD52 anneal inh 1.6 and RAD54 inh 7.5.
C[C@@H]1CN([C@H](C)CO)S(=O)(=O)c2ccc(C#Cc3cccnc3)cc2O[C@H]1CN(C)C(=O)CN(C)C was read as F508del corr -1.8, RAD52 anneal inh 2.1 and RAD54 inh 5.0.
For Nc1nc(Nc2ccc(Cl)cc2)nc(NCc2ccco2)c1[N+](=O)[O-] the results were Glyco luc inh 0.4, F508del corr 1.9, dFosB activator 57.2*, RAD52 anneal inh -38.6, PvdQ inh -14.1 and RAD54 inh -2.0.
For COc1ccc(S(=O)(=O)N2CCN(CCOc3ccccc3Cl)CC2)cc1OC the results were Glyco luc inh 0.0, F508del corr 17.5*, dFosB activator -5.2, RAD52 anneal inh -8.0 and PvdQ inh 14.1.
For C[C@@H]1CCCCO[C@@H](CN(C)Cc2ccccc2)[C@@H](C)CN([C@@H](C)CO)C(=O)c2cc(NS(=O)(=O)c3ccc(Cl)cc3)ccc2O1 the results were F508del corr 1.6, RAD52 anneal inh 57.8* and RAD54 inh 2.1.
Screening O=c1[nH]c(=O)n([C@H]2C[C@H](O)[C@@H](CO)O2)cc1Br returned Glyco luc inh 48.5*, F508del corr 0.6, dFosB activator 2.2, RAD52 anneal inh 3.9, PvdQ inh -12.1 and RAD54 inh -0.4.
For O=C(Nc1ccccc1)N1CCCCN2[C@H](CO)[C@H](c3ccc(-c4ccccc4F)cc3)[C@H]2C1 the results were F508del corr -1.0, RAD52 anneal inh 50.1* and RAD54 inh 3.2.
Screening O=C(O)c1cc(NC(=O)c2cccc(N3C(=O)c4ccccc4C3=O)c2)cc(C(=O)O)c1 returned Glyco luc inh 1.3, F508del corr 0.6, dFosB activator 0.9, RAD52 anneal inh -21.0, PvdQ inh 0.9 and RAD54 inh 8.6.
Screening O=C(N/N=C/c1ccncc1)c1cccc(NC(=O)c2ccccc2Cl)c1 returned Glyco luc inh -0.7, F508del corr 6.0, dFosB activator -12.0, RAD52 anneal inh -21.3 and PvdQ inh -3.0.
Screening COc1ccc(NC(=O)N2CCCCN3[C@H](CO)[C@H](c4ccc(C#Cc5ccccc5)cc4)[C@@H]3C2)cc1 returned F508del corr 0.6, RAD52 anneal inh 31.3 and RAD54 inh 7.0.
Screening Cc1ccc2c(CN3CCN(Cc4ccccc4)CC3)cc(=O)oc2c1C returned Glyco luc inh -0.8, F508del corr 0.7, dFosB activator -18.7, RAD52 anneal inh 2.8, PvdQ inh -14.4 and RAD54 inh 2.2.
For CCCOc1ccc(C(=O)OCCN(CC)CC)cc1N the results were Glyco luc inh -4.4, F508del corr -4.0, dFosB activator -3.2, RAD52 anneal inh 95.0*, PvdQ inh 2.5 and RAD54 inh 4.0.
Screening COc1ccc(-n2c(SCC(=O)Nc3cc(C)on3)nc3c([nH]c4ccccc43)c2=O)cc1 returned Glyco luc inh -1.7, F508del corr -1.2, dFosB activator 9.4, RAD52 anneal inh 3.1, PvdQ inh -2.5 and RAD54 inh -16.6.
For Cn1nnnc1N=N/C(=N/Nc1ccccc1)c1ccccc1 the results were Glyco luc inh -0.5, F508del corr 12.6*, dFosB activator -6.4, RAD52 anneal inh -17.8, PvdQ inh 1.9 and RAD54 inh 12.7.
`C[C@H](CO)N1C[C@H](C)[C@H](CN(C)Cc2ccc(-c3ccccc3)cc2)Oc2ccc(NC(=O)Nc3cccc4ccccc34)cc2C1=O` gave F508del corr 4.5, RAD52 anneal inh -2.7 and RAD54 inh -7.4.
For COc1ccc(NC(=O)N2CCCCN3[C@H](CO)[C@@H](c4ccc(C#Cc5ccccc5)cc4)[C@H]3C2)cc1 the results were F508del corr -0.4, RAD52 anneal inh 69.8* and RAD54 inh -0.8.
For COc1ccc(C)c2sc(N(CCCN(C)C)C(=O)c3ccc(S(=O)(=O)N4CCc5ccccc5C4)cc3)nc12 the results were Glyco luc inh -12.2, F508del corr 5.2, dFosB activator 69.7*, RAD52 anneal inh 95.1*, PvdQ inh -8.5 and RAD54 inh -0.5.
CO[C@@H]1CN(C)C(=O)c2cc(NC(C)=O)ccc2OC[C@@H](C)NC[C@@H]1C was read as F508del corr -3.8, RAD52 anneal inh -8.2 and RAD54 inh -2.5.
O=c1[nH]c(=O)n(C2CC(O)C(CO)O2)cc1I (stereo unspecified) was read as Glyco luc inh 81.5*, F508del corr -0.4, dFosB activator 3.2, RAD52 anneal inh 3.7 and PvdQ inh -8.3.
For CCOc1cccc2sc(N(CCN(C)C)C(=O)c3ccc4c(c3)OCCO4)nc12 the results were Glyco luc inh 2.9, F508del corr -3.2, dFosB activator -16.7, RAD52 anneal inh 17.4, PvdQ inh -4.9 and RAD54 inh 15.4.
Screening COC(=O)c1cc(OC)c(OC)cc1NC(=O)c1ccc(OC)c(OC)c1 returned Glyco luc inh 3.9, dFosB activator 19.1*, PvdQ inh -1.8 and RAD54 inh 9.8.
For COc1ccc(C2c3[nH]c4ccccc4c3C[C@H]3C(=O)N(C4CCN(Cc5ccccc5)CC4)CC(=O)N23)c(OC)c1 (stereo partly specified) the results were Glyco luc inh -4.2, F508del corr -1.3, dFosB activator 21.0*, RAD52 anneal inh -30.6, PvdQ inh -12.9 and RAD54 inh -1.6.
`COC(=O)C1=CN(c2ccc(OC)cc2OC)C(N)=C(C#N)C1c1ccccc1F` (stereo unspecified) gave F508del corr 9.8* and RAD52 anneal inh -31.9.
C[C@@H]1CN([C@@H](C)CO)C(=O)c2cc(NC(=O)c3ccncc3)ccc2O[C@@H](C)CCCCO[C@H]1CN(C)Cc1ccc(C(=O)O)cc1 was read as F508del corr -0.4, RAD52 anneal inh 95.8* and RAD54 inh 1.3.
